# Shown are actives, neighbours in structure and some others; about 8.7% of the full set was active somewhere.
# PostGolgi yeast: growth inhibition of a yeast mutant, post-Golgi transport screen; actives 0.9% (n = 98,000); inhibition, % at 10 µM; post-Golgi transport phenotypic cell assay;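 further: yeast cells grown in 1536-well plates; yeast grown about 18 h at 30C before absorbance read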
# Smad3 inh: inhibitors of human Smad3 transcription factor binding; inhibition, % at 25 µM; TR-FRET Smad3/Dy647-FoxH1 peptide binding, europium anti-His; P84022; actives 0.29% (n = 88,000);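 active means compounds that reduce the energy-transfer binding signal between the protein and its labelled peptide by more than half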;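 further: 0% = Smad3 plus labelled peptide maximal FRET and 100% = peptide-only background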
# Cav32 inh: inhibitors of human Cav3.2 T-type calcium channel; Cav3.2-expressing cells, Fluo-4 calcium fluorescence FDSS; stronger effect = lower value; B-score at 10 µM; actives 4% (n = 100,000);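 active means single-dose well whose peak fluorescence ratio is a statistical outlier from its plate by either plate-standardised score or position-corrected B-score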
# PostGolgi ctrl: inhibits growth of the yeast control strain; actives 5% (n = 98,000); efflux-deficient yeast background strain, growth absorbance A615, 16 h; inhibition, % at 10 µM; AID 738
# TNAP act DEA: activates human TNAP at intermediate phosphate acceptor concentration. P05186. purified TNAP, CDP-star luminescence, 100 mM DEA, 30 min; stronger effect = higher value; scale: 0 levamisole-inhibited, 1 vehicle-only enzyme. activation factor at 20 µM. 64,000 tested, under 10 active;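 active means activation factor of at least 2 at 20 µM, relative to controls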
# hDAT+cocaine: modulates human dopamine transporter uptake under cocaine; Q01959; LLC-PK1 hDAT cells, [14C]-dopamine uptake with cocaine IC80; actives deviate in either direction; B-score at 10 µM; actives 1.3% (n = 110,000);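 active means Z score or B-score, a plate-position-corrected score, falls beyond the plate's 99.7% confidence bounds, in either direction; inactive means both scores lie inside the 99.7% bounds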;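 further: scored against the spread of the other compound wells on the same plate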
# * = called active by the depositor; / = no result shown. Unless noted, no stated cut-off is given here; in the data, active means inhibition above about 30%; inactive means the rest.
SMILES,PostGolgi yeast,Smad3 inh,Cav32 inh,PostGolgi ctrl,TNAP act DEA,hDAT+cocaine
COc1ccccc1OCc1nnc(SCC(=O)c2cc(Cl)ccc2OC)o1,9.8,3.3,-0.63,32.0*,0.9,1.69e-05
O=C(NCC1CCCO1)c1sc(=S)n2c1[nH]c(=O)c1ccc(C(=O)N3CCCCC3)cc12 (configuration not stated),-1.1,6.9,-0.459,1.6,0.9,0.0232
O=C(COc1ccc(Cl)cc1Cl)Nc1nc2n(n1)C(c1ccccc1)CC(=O)N2 (configuration not stated),-3.7,-1.6,-3.67*,-0.7,1,-2.03
CCNC(=S)N(Cc1ccc2c(c1)OCO2)C1CC(=O)N(c2ccc(F)cc2)C1=O (configuration not stated),1.3,/,-7.05*,4.2,/,-1.4
CN(C)c1nc2c(c(=O)[nH]c(=O)n2C)n1Cc1ccccc1Br,18.7,-2.3,0.652,7.7,0.9,-0.0462
O=C(NC1CCS(=O)(=O)C1)N1CCCCC1 (configuration not stated),-2.4,2.2,-0.327,5.1,0.9,-0.896
CCOC(=O)c1ccc(NC(=O)c2cn(-c3ccccc3)nc2-c2ccncc2)cc1,90.3*,/,0.00825,30.5*,/,-0.957
S=C(Nc1ccc(Cl)cc1Cl)Nc1ccccc1Oc1ccccc1,5.3,/,-2.77,12.0,/,-0.194
O=C(CN1CCOCCOCCN(CC(=O)Nc2ccccc2)CCOCC1)Nc1ccccc1,30.0*,10.4,-0.073,2.2,1,0.138
CCC1(C)Cc2ccccc2-c2nc(NCCCO)n(-c3ccccc3)c(=O)c21 (configuration not stated),2.6,-17.2,-1.88,15.6,/,-0.00931
CC1CCc2cc(F)ccc2N1C(=O)c1ccc2c(c1)OCO2 (configuration not stated),0.0,6.4,-3.06,6.6,1,-0.617
COC(=O)c1cn(-c2ccccc2)nc1-c1ccncc1,-3.8,-1.6,0.412,-1.5,/,1.79*
CCCCn1c(SC(C)C(N)=O)nc2cc(C(=O)OC)ccc2c1=O (configuration not stated),0.0,1.4,1.31,-1.4,/,1.04
COc1ccc(N/N=C(/C#N)S(=O)(=O)c2nsc(C)c2C#N)cc1,-1.3,8.6,1.83,7.5,/,-0.454
CC1(C)N=C(SCC(=O)Nc2ccccc2)C(c2ccc(Cl)cc2)=N1,-3.0,13.1,-6.74*,9.1,/,2.24
CCc1ccc2c(CN3CCc4ccccc43)cc(=O)oc2c1,-14.4,10.0,-2.56,13.6,0.9,-0.535
Cc1cc(OCC(=O)NC(C)C)cc(C)c1Cl,/,8.3,0.119,/,/,0.774
O=C(C[n+]1ccc(C(=O)N/N=C/c2ccc(Br)cc2)cc1)c1ccccc1,5.0,8.8,-0.0769,18.8,/,-0.221
COCCN1C(=O)C(=O)/C(=C(/O)c2cccc(OC)c2)C1c1ccco1 (configuration not stated),-3.7,-1.5,-1.31,31.7*,1,0.211
COc1cccc(OCc2nc3ccccc3c(=O)n2N)c1,-21.9,-7.2,-0.158,30.9*,1,1.56
COCCn1c(SCC(=O)NC(=O)NC(C)(C)C)nc2ccccc21,2.4,/,0.799,4.1,/,0.0414
COc1ccc(OC)c(C2C3=C(CCCC3=O)Nc3c2c(=O)n(C)c(=O)n3C)c1 (configuration not stated),-4.7,0.8,0.95,-8.3,0.9,-0.556
Cc1ccc(-c2nn[nH]n2)cc1,2.9,6.5,0.238,-5.1,0.8,-8.16*
CC(O)CN(CCC(N)=O)CCC(N)=O (configuration not stated),-12.2,/,0.453,11.8,/,-0.195
Cc1n[nH]c(C)c1N1C(=O)c2cccc3c(N4CCCCCC4)ccc(c23)C1=O,4.0,6.5,-9.66*,4.8,0.7,1.42
SMILES,PostGolgi yeast,Smad3 inh,Cav32 inh,PostGolgi ctrl,TNAP act DEA,hDAT+cocaine
O=C(CSc1nccn1Cc1ccccc1)Nc1nccs1,1.6,13.4,-0.619,12.1,0.9,-0.762
O=c1[nH]c(CN(CCO)CCO)nc2c1C1(CCCCC1)Cc1ccccc1-2,-0.8,3.8,-10.6*,1.8,1.5,-0.178
O=C(CCNS(=O)(=O)c1cccc2nonc12)NCc1cccs1,21.3,4.8,0.586,-5.6,1,0.0902
COc1ccc(/C=C/C(=O)c2ccc(NC(=O)c3cccs3)cc2)cc1OC,-8.5,/,-0.131,54.1*,/,0.638
O=C(CCc1ccccc1)NC(=S)Nc1cc(C(F)(F)F)ccc1N1CCOCC1,-1.8,/,-5.66*,19.1,/,-0.0116
CCC1CCCCN1c1cc(C)nc2cc(-c3cccc(C)c3)nn12 (configuration not stated),-0.8,-8.7,0.0379,55.4*,/,-0.0796
O=C(CSc1nnc(Cc2ccccc2)o1)NCCN1C(=O)CSC1=O,3.8,-6.0,-0.343,-5.9,1,1.27
